Among the data in PubChem BioAssay (Tox21) are Potency and outcome values, retold here.

Assay [1] can be described thus: qHTS assay to test for compound auto fluorescence at 535 nm (green) in HEK293 cells (AID 720680).
Assay [2] in a line: qHTS assay to test for compound auto fluorescence at 460 nm (blue) in HEK293 cell free culture (AID 720681). The essentials: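 Test compounds were pinned into cell-free culture medium (DMEM with 10% FBS) and fluorescence was read directly at Ex/Em 405/460 nm. Signals were expressed as fluorescence equivalents of triamterene, with DMSO vehicle as control.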
On the technique in general: Quantitative high-throughput screening tests each substance at several concentrations.

Assay [3] can be described thus: qHTS assay to test for compound auto fluorescence at 535 nm (green) in HEK293 cell free culture (AID 720682). The essentials:
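Fluorescein serves as the green reference fluorophore; each compound's intrinsic emission at 535 nm (excitation 485 nm) is reported as an equivalent amount of that dye, measured in serum-containing DMEM without cells.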

Assay [4] is described as follows: qHTS assay to test for compound auto fluorescence at 590 nm (red) in HEK293 cell free culture (AID 720683). The method, boiled down: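 Tox21 10K library compounds were pinned into cell-free DMEM with 10% FBS and fluorescence was read at excitation 540 nm. Activity is expressed as Rose Bengal sodium equivalency.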
Assay [5] is described as follows: qHTS assay to test for compound auto fluorescence at 590 nm (red) in HepG2 cell free culture (AID 720684). The essentials: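 Ex 540 / Em 590 nm read of compound in cell-free MEM (10% FBS). Rose Bengal sodium reference.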
A short description of assay [6]: qHTS assay to test for compound auto fluorescence at 460 nm (blue) in HepG2 cell free culture (AID 720685). The essentials: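 Cell-free plates of MEM plus 10% FBS received 23 nL compound or DMSO vehicle; blue-channel (405/460 nm) intensity scored against triamterene as reference fluorophore.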
A short description of assay [7]: qHTS assay to test for compound auto fluorescence at 535 nm (green) in HepG2 cell free culture (AID 720686).
Assay [8] can be described thus: qHTS assay to test for compound auto fluorescence at 460 nm (blue) in HepG2 cells (AID 720687). The essentials: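 Cells (2,000/well in MEM with 10% FBS) attached overnight at 37 C, then were exposed to compound or DMSO for 1 hr at 37 C, 5% CO2. Fluorescence read at Ex/Em 405/460 nm, expressed as triamterene-equivalent signal.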
Assay [9] addresses Glucocorticoid receptor (Homo sapiens) (UniProt P04150). Nature of the assay: qHTS assay to identify small molecule agonists of the glucocorticoid receptor (GR) signaling pathway (AID 720691; active = well fitted activation curve with a large enough effect in the signal ratio in the repeat runs, not every such curve was filed as active; the % refers to the signal ratio). The conditions noted are these: GR-bla HeLa, beta-lactamase reporter ratio, 18 h; activation: at 62.4 µM (top of the series). The method, boiled down:
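Agonist-mode qHTS in HeLa cells stably expressing a glucocorticoid-response-element beta-lactamase reporter. Fluorescence intensity read with FRET substrate (2 h, room temperature) after 18 h compound treatment at 37 C.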

The target is the same in assay [10]. Nature of the assay: qHTS assay to identify small molecule antagonists of the glucocorticoid receptor (GR) signaling pathway (AID 720692; active = well fitted inhibition curve with a large enough effect in the signal ratio in the repeat runs, not every such curve was filed as active; the % refers to the signal ratio). The essentials:
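Inhibition of dexamethasone-driven (5 nM final) beta-lactamase expression was measured in GRE-reporter HeLa cells over 18 h at 37C. Fluorescence was read after 2 h with the B/G FRET substrate at room temperature.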

A short description of assay [11]: qHTS assay to identify small molecule antagonists of the glucocorticoid receptor (GR) signaling pathway - cell viability counter screen (AID 720693). Note: nearly all actives have a fitted effect of over 55% in size.
Assay [12] is described as follows: qHTS assay for identifying genotoxic compounds that show differential cytotoxicity against isogenic chicken DT40 cell lines with known DNA damage response pathways - wild type cell line (AID 743012). Note: nearly all actives have a fitted effect of over 60% in size. Note: potency is the fitted concentration of half-maximal effect. The essentials:
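Viability by ATP luminescence (CellTiter-Glo, 30 min RT) after 40 h compound treatment at 37 C/5% CO2, using 300 parental DNA repair-proficient DT40 cells per well.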

Assay [13] in a line: qHTS assay for identifying genotoxic compounds that show differential cytotoxicity against isogenic chicken DT40 cell lines with known DNA damage response pathways - Rev3 mutant cell line (AID 743014). Note: nearly all actives have a fitted effect of over 55% in size. Note: potency is the fitted concentration of half-maximal effect.
Assay [14] in a line: qHTS assay to identify small molecule antagonists of the androgen receptor (AR) signaling pathway - cell viability counter screen (AID 743033; note: nearly all actives have a fitted effect of over 45% in size).
A short description of assay [15]: qHTS assay to identify small molecule antagonists of the androgen receptor (AR) signaling pathway using the MDA cell line - cell viability counter screen (AID 743041; note: nearly all actives have a fitted effect of over 45% in size; note: potency is the fitted concentration of half-maximal effect). The method, boiled down:
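In this qHTS counter assay, fluorescence intensity after CellTiter-Fluor addition indicated viability of MDA-kb2 AR-luc cells given compounds and R1881 for 16 h at 37C.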

In assay [16] the target is Androgen receptor (Homo sapiens) (UniProt P10275). Nature of the assay: qHTS assay to identify small molecule antagonists of the androgen receptor (AR) signaling pathway (AID 743035; active = well fitted inhibition curve with a large enough effect in the signal ratio in the repeat runs, not every such curve was filed as active; the % refers to the signal ratio). The method, boiled down:
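Antagonist mode: AR-bla HEK293 cells co-treated with test compounds and agonist R1881 for 16 h at 37C, 5% CO2. Beta-lactamase activity read as FRET fluorescence after 2 h room-temperature substrate loading.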

Assay [17] shares this target. As to the kind of experiment: qHTS assay to identify small molecule agonists of the androgen receptor (AR) signaling pathway using the MDA cell line (AID 743040; note: nearly all actives have a fitted effect of over 20% in size). The method, boiled down:
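Cell-based luciferase reporter: MDA-kb2, MMTV promoter (AR + GR response elements). 16 h compound exposure at 37C; ONE-Glo, 30 min RT, luminescence.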

Assay [18] shares this target. Nature of the assay: qHTS assay to identify small molecule antagonists of the androgen receptor (AR) signaling pathway using the MDA cell line (AID 743042; note: nearly all actives have a fitted effect of over 55% in size). The method, boiled down: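 MDA-kb2 cells (human breast carcinoma, stably carrying an MMTV-luciferase reporter responsive to AR and GR) were plated at 3,000 cells/well and preincubated 5 hr at 37C, then given compound plus R1881 agonist for 16 h. ONE-Glo luminescence was read.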

The nature of assay [19]: qHTS assay for identifying genotoxic compounds that show differential cytotoxicity against isogenic chicken DT40 cell lines with known DNA damage response pathways - Rad54/Ku70 mutant cell line (AID 743015). Note: nearly all actives have a fitted effect of over 60% in size. Note: potency is the fitted concentration of half-maximal effect.
Assay [20] concerns the target Androgen receptor (Homo sapiens) (UniProt P10275). As to the kind of experiment: qHTS assay to identify small molecule agonists of the androgen receptor (AR) signaling pathway (AID 743036; active = well fitted activation curve with a large enough effect in the signal ratio in the repeat runs, with a control signal flat, not every such curve was filed as active; the % refers to the signal ratio). The method, boiled down:
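Fluorescence from a beta-lactamase FRET substrate served as read-out in AR-UAS-bla GripTite HEK293 cells. Cells were treated with DMSO-dissolved compounds for 16 h at 37C, then with LiveBLAzer B/G substrate for 2 h at room temperature.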

SMILES strings stand for the structures. Results filed as inconclusive are left out. Calls of active or inactive are those of the source. Unless noted, calls come from the whole dose curve; as a rule, active = well fitted curve in the direction sought with a large enough effect in the repeat runs; inconclusive = weak or mixed curves; inactive = no such curve, though single readings can be large; an effect the other way counts as inactive or inconclusive.

Sequence of Glucocorticoid receptor (Homo sapiens) (P04150 whole entry, looked up): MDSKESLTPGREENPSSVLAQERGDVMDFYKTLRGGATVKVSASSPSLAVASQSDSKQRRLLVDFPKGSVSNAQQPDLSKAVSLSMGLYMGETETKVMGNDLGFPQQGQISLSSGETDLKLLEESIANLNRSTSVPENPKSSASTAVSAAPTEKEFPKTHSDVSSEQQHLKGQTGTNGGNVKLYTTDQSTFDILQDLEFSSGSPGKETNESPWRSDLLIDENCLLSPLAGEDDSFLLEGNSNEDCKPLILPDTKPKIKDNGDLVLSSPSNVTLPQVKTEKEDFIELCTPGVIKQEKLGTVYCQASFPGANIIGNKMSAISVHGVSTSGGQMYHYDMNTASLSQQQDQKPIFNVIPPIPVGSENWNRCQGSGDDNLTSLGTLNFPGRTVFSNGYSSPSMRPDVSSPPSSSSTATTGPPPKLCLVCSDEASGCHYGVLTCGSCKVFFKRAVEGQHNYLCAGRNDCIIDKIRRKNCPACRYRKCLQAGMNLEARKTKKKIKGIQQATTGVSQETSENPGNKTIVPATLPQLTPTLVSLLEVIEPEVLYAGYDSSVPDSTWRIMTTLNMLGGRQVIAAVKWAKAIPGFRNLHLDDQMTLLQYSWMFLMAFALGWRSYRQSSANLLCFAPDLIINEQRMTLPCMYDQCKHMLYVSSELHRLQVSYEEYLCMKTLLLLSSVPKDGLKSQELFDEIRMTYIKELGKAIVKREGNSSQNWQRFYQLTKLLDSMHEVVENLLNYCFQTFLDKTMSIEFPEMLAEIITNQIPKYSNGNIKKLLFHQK
Sequence of Androgen receptor (Homo sapiens) (P10275 whole entry, looked up): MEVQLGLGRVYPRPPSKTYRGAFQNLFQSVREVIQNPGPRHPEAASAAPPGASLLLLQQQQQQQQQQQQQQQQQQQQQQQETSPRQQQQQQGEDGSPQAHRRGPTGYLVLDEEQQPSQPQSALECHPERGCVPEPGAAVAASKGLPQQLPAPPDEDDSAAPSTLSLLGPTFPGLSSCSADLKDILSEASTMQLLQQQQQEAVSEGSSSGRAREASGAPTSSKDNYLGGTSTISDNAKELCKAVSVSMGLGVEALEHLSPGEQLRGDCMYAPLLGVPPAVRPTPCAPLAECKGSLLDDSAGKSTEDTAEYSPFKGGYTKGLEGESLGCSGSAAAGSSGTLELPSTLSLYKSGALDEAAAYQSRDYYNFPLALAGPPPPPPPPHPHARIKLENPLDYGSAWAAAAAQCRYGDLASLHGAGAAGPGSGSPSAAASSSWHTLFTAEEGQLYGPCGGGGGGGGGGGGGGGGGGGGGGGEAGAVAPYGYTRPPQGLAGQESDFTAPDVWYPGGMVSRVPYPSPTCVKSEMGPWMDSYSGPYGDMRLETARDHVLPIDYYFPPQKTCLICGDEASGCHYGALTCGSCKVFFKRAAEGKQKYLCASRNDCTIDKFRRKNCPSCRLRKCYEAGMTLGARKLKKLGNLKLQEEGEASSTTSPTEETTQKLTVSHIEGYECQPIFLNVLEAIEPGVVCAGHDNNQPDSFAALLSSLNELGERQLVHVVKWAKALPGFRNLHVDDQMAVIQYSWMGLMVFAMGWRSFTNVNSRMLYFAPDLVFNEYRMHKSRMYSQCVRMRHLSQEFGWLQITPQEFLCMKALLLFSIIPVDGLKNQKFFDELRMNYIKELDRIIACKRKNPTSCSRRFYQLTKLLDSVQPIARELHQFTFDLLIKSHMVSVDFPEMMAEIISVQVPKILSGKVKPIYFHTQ

`C/C1=C2N=C(/C=C3N=C(/C(C)=C4\[N-]C(C(CC(N)=O)C4(C)CCC(=O)NCC(C)OP(=O)([O-])OC4C(CO)OC(n5cnc6cc(C)c(C)cc65)C4O)C4(C)N=C1C(CCC(N)=O)C4(C)CC(N)=O)C(CCC(N)=O)C\3(C)C)C(CCC(N)=O)C/2(C)CC(N)=O.[CH3-].[Co+3]` (configuration not stated): the Potency entry in assay [1], in assay [2], in assay [3], in assay [4], in assay [5] and in assay [7] was “inactive” throughout. For the same molecule, the Potency result in [9], in assay [10], in [11], in assay [12], in assay [13] and in [14] was “inactive” each time. For the same molecule, the outcome in assay [6] and in assay [8] was inactive. For the same molecule, the Potency in assay [15] is 23.7 µM (active).

With `NNc1nnc(Cc2ccncc2)c2ccccc12`, the Potency entry in assay [1], in assay [2], in assay [3], in assay [4], in [5] and in [7] was “inactive” in each case. Besides, the Potency result in assay [9], in [10], in assay [11], in assay [12], in assay [13] and in assay [14] was “inactive” throughout. For the same molecule, the Potency result in [16], in [17], in assay [15] and in [18] was “inactive” throughout. Further, the result in assay [6] and in assay [8] was inactive.

Take `C=CCCCCCCCCC(=O)OC`: the Potency entry in assay [1], in assay [2], in assay [3], in [4], in assay [5] and in [7] was “inactive” throughout. Also, the Potency entry in assay [9], in [10], in assay [11], in [12], in assay [13] and in [14] was “inactive” each time. In assay [15], the Potency entry was “inactive”. For the same molecule, the call in assay [6] and in [8] was inactive.

`CN(C)CC/C=C1/c2ccccc2CSc2ccccc21`: the Potency result in assay [1], in [2], in [3], in assay [4], in assay [5] and in [7] was “inactive” in each case. Besides, the Potency entry in assay [9], in [10], in assay [11], in assay [20], in assay [17] and in assay [15] was “inactive” each time. Moreover, the Potency result in assay [18] is “inactive”. Also, the molecule was classed as inactive in [6] and in assay [8]. Also, the Potency is 11.4 µM (active) in assay [12], 12.7 µM (active) in assay [13] and 12.7 µM (active) in assay [19].

As to `C=CCSSSCC=C`, the Potency result in assay [1], in assay [2], in assay [3], in [4], in [5] and in [7] was “inactive” throughout. For the same molecule, the Potency result in assay [9], in assay [10], in assay [11], in assay [12], in [13] and in assay [19] was “inactive” throughout. For the same molecule, the Potency entry in assay [14] and in [15] was “inactive” each time. Besides, the molecule was called inactive in [6] and in assay [8].

For `CCC(=O)NS(=O)(=O)c1ccc(-c2c(-c3ccccc3)noc2C)cc1`, the Potency result in assay [1], in [2], in assay [3], in assay [4], in assay [5] and in [7] was “inactive” throughout. Besides, the Potency entry in [9], in assay [10], in assay [11], in assay [12], in assay [19] and in assay [14] was “inactive” throughout. Besides, in assay [15], the Potency entry is “inactive”. Also, the result in [6] and in assay [8] was inactive.

Take `CCN(CC)CCOC(=O)c1ccc(N)cc1Cl`: the Potency result in [1], in [2], in assay [3], in assay [4], in assay [5] and in assay [7] was “inactive” each time. Moreover, the Potency entry in assay [9], in assay [10], in [11], in assay [12], in assay [19] and in [14] was “inactive” each time. Further, the Potency entry in assay [15] was “inactive”. The result in assay [6] and in assay [8] was inactive.
